Results: the supplement of paper PMC11732987, “Enantioselective OTUD7B fragment discovery through chemoproteomics screening and high-throughput optimisation” (Communications Chemistry, 2025)

Experiments:
Test in all cases: log2 ratio of Biotin-Ahx-Ub-VS probe labelling (fragment/DMSO); higher = less target engagement (more negative = stronger competition), active = hit call of the paper (q ≤ 0.05, log2 ratio ≤ -1)
Details in all cases: compound concentration: 200 uM; treatment time: 3 h
USP19 = target: T1, USP19 (UniProt O94966)
T1 sequence (whole entry): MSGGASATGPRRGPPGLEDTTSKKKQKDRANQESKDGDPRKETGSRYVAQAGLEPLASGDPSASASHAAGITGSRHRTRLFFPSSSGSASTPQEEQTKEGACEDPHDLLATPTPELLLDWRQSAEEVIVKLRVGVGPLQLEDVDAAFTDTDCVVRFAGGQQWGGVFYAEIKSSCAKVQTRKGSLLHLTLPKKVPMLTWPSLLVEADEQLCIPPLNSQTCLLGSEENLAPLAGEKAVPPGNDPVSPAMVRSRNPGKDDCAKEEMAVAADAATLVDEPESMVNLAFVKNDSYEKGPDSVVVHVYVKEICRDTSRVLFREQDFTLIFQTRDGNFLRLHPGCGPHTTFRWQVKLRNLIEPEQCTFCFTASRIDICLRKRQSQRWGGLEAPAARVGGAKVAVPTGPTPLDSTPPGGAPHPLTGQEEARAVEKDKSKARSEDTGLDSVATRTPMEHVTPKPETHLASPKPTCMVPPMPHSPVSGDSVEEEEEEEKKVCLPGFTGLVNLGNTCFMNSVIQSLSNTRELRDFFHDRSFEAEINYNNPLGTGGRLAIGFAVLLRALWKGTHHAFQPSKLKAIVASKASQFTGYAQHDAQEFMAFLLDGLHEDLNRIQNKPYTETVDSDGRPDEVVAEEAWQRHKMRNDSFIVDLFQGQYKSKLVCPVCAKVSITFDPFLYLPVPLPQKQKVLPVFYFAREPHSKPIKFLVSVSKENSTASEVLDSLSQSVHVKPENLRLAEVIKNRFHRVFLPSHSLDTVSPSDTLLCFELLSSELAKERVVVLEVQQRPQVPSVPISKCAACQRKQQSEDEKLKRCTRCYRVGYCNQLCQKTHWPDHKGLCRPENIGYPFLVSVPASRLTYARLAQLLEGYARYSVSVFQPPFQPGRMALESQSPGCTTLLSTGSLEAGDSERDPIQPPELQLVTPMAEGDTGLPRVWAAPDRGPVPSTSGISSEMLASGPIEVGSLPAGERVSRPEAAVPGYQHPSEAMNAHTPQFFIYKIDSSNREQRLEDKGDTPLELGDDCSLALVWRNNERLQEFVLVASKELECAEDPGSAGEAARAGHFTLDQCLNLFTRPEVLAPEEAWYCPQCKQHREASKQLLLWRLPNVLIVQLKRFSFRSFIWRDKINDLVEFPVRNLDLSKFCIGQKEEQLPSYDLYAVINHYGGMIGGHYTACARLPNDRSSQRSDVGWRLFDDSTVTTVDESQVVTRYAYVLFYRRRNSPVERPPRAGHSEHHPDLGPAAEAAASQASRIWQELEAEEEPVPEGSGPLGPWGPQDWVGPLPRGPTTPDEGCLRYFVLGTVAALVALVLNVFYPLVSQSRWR
Procedure, shortened: (§1)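 HEK293T lysate (495 µg per sample, in Tris/CHAPS/IGEPAL buffer with protease inhibitors) was treated in triplicate with fragment at 200 µM or with DMSO for 3 h. It was then treated with Biotin-Ahx-Ub-VS (0.5 µM final) for 1 h. Labelled DUBs were NeutrAvidin-enriched, digested with LysC and trypsin, and run by diaPASEF LC-MS/MS. Spectronaut label-free quantities were global-median-normalised. Values are average log2 ratios fragment/DMSO by unpaired t-test, using proteins with ≥2 unique peptides.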

USP22 = target: T2, USP22 (UniProt Q9UPT9)
T2 sequence (whole entry): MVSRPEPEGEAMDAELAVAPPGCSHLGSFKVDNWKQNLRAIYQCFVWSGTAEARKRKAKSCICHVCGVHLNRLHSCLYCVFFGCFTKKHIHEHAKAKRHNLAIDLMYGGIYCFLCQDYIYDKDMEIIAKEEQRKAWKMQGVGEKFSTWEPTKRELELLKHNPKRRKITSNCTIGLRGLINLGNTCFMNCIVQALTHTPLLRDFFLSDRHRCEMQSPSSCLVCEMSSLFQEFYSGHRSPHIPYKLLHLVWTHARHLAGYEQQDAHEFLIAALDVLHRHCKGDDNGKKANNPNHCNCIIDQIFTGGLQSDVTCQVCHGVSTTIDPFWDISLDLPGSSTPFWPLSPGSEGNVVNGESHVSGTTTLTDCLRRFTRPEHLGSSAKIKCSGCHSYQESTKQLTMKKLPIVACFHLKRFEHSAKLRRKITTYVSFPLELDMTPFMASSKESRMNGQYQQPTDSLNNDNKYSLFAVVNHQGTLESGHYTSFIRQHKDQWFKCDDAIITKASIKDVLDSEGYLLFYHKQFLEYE
Procedure, shortened: as §1

USP24 = USP24 (UniProt Q9UPU5)
Chain of USP24 (Q9UPU5 whole entry): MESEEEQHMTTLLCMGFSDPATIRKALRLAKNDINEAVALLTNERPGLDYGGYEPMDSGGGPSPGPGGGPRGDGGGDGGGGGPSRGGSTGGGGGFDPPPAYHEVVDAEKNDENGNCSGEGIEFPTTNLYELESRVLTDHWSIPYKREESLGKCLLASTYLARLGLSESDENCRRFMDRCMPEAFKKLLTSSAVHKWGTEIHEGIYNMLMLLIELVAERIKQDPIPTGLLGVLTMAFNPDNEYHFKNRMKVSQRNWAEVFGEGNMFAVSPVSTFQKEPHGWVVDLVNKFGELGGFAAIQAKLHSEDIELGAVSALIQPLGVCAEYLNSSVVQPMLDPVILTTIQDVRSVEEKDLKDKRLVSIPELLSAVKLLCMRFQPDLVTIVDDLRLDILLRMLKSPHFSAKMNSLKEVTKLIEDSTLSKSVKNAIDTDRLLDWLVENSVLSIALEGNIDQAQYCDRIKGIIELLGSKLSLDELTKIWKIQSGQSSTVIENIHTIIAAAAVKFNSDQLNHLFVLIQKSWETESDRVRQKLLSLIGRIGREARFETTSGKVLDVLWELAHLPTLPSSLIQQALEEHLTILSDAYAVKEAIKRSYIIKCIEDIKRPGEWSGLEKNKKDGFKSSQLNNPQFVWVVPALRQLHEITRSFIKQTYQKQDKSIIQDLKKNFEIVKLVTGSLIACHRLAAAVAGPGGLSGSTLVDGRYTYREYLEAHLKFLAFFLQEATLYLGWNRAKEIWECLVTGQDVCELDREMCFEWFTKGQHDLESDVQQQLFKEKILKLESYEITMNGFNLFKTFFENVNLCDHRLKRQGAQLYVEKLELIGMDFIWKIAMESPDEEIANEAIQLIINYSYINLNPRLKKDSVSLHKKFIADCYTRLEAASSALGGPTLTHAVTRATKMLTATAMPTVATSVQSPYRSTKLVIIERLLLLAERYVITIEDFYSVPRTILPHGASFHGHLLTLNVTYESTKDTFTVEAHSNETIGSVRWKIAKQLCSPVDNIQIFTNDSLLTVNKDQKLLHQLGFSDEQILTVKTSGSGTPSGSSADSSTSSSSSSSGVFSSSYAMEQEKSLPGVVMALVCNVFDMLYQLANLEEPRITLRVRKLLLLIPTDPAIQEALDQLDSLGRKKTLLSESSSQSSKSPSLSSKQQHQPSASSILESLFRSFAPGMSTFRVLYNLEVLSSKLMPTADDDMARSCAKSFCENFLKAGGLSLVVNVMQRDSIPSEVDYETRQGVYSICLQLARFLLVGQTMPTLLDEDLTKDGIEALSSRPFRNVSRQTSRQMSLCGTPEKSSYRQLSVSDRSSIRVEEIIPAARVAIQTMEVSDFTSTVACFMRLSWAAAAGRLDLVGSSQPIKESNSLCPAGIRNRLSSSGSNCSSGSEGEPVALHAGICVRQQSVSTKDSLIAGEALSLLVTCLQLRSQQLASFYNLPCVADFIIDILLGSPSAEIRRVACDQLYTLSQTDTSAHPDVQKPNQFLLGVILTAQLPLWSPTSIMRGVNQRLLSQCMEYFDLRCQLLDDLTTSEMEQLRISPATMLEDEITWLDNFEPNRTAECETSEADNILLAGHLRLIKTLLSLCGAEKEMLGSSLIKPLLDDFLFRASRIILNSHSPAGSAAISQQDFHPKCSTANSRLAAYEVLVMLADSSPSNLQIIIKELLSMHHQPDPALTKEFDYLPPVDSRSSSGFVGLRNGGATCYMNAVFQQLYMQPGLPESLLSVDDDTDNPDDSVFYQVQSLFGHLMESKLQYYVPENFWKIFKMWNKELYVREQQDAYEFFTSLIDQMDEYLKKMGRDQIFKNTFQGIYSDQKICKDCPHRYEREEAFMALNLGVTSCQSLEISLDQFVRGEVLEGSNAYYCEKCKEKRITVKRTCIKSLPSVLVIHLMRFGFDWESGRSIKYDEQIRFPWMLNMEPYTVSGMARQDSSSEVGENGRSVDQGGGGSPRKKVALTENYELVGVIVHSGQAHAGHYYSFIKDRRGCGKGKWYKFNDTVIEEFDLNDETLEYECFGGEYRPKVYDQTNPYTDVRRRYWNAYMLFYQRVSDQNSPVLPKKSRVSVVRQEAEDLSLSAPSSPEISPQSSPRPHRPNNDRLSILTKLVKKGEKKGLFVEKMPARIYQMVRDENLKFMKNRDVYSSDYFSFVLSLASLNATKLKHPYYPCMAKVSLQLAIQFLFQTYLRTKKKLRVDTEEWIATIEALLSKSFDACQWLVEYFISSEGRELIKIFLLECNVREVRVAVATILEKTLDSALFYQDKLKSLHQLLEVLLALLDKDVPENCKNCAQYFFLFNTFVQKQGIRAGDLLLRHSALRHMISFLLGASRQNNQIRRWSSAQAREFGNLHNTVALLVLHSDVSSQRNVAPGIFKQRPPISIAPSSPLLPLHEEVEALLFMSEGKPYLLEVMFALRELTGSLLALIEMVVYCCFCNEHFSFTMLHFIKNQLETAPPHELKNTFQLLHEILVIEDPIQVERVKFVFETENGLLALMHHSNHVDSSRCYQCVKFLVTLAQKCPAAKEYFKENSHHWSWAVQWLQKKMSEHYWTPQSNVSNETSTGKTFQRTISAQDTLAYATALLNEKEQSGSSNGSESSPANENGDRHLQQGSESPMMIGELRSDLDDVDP
Procedure, shortened: as §1

USP25 = target: T3, USP25 (UniProt Q9UHP3)
T3 sequence (whole entry): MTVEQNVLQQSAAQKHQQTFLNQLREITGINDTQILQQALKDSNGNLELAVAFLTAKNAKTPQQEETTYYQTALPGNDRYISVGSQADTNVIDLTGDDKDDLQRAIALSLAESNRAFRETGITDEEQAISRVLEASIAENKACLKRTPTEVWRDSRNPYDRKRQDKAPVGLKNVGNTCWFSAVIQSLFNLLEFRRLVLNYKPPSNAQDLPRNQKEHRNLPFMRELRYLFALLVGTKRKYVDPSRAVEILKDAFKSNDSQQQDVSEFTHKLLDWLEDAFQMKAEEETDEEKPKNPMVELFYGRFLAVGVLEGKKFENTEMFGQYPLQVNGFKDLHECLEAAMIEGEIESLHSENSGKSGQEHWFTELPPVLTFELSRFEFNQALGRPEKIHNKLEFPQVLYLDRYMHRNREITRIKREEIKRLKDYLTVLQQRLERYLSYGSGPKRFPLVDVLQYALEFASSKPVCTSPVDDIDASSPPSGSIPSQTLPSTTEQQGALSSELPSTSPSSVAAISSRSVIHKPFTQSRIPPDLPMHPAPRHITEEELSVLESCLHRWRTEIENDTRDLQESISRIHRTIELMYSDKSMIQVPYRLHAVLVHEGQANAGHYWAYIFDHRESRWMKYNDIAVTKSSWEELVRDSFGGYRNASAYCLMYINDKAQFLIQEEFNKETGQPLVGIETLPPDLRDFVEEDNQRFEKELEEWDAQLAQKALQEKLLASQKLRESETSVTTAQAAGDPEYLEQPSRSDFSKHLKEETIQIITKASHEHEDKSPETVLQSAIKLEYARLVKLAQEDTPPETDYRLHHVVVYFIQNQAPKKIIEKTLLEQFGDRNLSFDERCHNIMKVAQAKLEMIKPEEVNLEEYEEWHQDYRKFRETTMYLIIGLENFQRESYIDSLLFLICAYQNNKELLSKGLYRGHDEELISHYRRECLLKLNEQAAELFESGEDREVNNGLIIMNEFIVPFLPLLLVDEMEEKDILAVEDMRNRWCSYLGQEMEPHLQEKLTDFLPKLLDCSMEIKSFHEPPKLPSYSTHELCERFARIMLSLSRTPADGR
Procedure, shortened: as §1

USP28 = target: T4, USP28 (UniProt Q96RU2)
T4 sequence (whole entry): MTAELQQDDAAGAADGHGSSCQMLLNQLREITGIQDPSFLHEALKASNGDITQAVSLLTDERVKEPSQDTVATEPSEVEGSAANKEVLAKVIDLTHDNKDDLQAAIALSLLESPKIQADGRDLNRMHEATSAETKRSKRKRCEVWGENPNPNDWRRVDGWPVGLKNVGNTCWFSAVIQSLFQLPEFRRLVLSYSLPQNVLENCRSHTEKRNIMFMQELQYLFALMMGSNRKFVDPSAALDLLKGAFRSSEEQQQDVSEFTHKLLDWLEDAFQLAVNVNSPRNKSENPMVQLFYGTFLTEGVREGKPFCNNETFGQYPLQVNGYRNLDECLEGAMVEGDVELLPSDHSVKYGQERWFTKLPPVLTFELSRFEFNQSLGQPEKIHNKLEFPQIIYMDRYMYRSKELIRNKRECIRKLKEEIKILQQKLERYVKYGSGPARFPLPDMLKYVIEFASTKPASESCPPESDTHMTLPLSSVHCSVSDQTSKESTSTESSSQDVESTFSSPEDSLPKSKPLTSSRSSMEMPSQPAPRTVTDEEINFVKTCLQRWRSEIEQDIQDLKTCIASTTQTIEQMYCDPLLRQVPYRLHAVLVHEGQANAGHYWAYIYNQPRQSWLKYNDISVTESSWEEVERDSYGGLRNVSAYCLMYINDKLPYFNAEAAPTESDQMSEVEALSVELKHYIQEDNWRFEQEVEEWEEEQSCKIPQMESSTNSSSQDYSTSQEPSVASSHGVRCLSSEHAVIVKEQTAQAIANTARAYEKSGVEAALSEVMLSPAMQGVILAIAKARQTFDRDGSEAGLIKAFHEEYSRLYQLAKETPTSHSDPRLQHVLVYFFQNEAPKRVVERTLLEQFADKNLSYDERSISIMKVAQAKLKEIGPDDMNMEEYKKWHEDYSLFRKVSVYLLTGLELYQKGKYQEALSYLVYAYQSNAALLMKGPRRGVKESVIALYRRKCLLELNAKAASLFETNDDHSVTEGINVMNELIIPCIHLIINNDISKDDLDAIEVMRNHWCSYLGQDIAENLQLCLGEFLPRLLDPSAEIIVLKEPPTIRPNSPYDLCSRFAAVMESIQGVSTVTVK
Procedure, shortened: as §1

Measured: log2 ratio of Biotin-Ahx-Ub-VS probe labelling

COCC[C@@H](NC(=O)CCl)c1ccccc1
inactive: USP19 -0.0952 | USP22 0.104 | USP24 -0.153 | USP25 -0.293 | USP28 -0.388
